PubChem BioAssay
“And” between values parts separate entries of the source, which are not always exact repeats. Equal values may be shown once. Unmarked numbers belong to inactive results. The rule behind the calls is not given here.

Target: Lethal factor (Bacillus anthracis) (UniProt P15917)
Test: Lethal factor protease inhibitors, Bacillus anthracis, multiplex microsphere cleavage assay, validation set (AID 588461)
Conditions: flow cytometry, at 10 µM, active compounds read high

SMILES | inhibition
CCN(CC)CC(=O)Nc1c(C)cccc1C | -6.6% and -3.8%
Cc1cc(OC(C(=O)O)c2ccccc2)c2c(C)c(Cc3ccccc3)c(=O)oc2c1 (stereo unspecified) | 1.7%
CN1CCCC(OC(=O)c2ccc3c(c2)OCCO3)C1 (stereo unspecified) | -2.2%
CCn1ccnc1CN(C)Cc1cn(-c2cccc(C)c2)nc1-c1cccc(F)c1 | -3.5%
CCCCCCCCNC(C)C(O)c1ccc(SC(C)C)cc1 (stereo unspecified) | -9.4%
CCC(=O)Oc1ccc(C(=O)Nc2ccc([N+](=O)[O-])cc2)cc1 | -3.6%
Cc1ccc2[nH]c3c(=O)n(CCCN4CCN(C)CC4)cnc3c2c1 | -2.5%
CN(C)c1nc(N(C)C)nc(N(C)C)n1 | -4.2%
Nc1cccc2nc3ccccc3cc12 | 1.2%
CC1(C)CC(=O)C(C(=O)CCCCC(=O)C2C(=O)CC(C)(C)CC2=O)C(=O)C1 | -5.7%
O=C1CCCN1CCCn1cnc2c([nH]c3ccc(F)cc32)c1=O | 2.3%
CC(=O)[C@H]1CC[C@H]2[C@@H]3CCC4=CC(=O)CC[C@]4(C)[C@H]3[C@H](O)C[C@]12C | -5.3%
CCOc1ccc(C(NC(C)=O)c2ccc(OC)c(OC)c2)cc1 (stereo unspecified) | 5.8%
Cc1c(Cc2ccccc2)c(=O)oc2c(CN(C)C)c(O)c(Cl)cc12 | -7.6%
COC(=O)C1=NN(C(=O)c2cccc(Br)c2)C(O)(c2ccc(Cl)cc2)C1 (stereo unspecified) | 1.2%
Cc1ccc(/C(=C\CN2CCCC2)c2ccccn2)cc1 | 11.9%

SMILES | inhibition
CC1(C)S[C@@H]2[C@H](NC(=O)Cc3ccccc3)C(=O)N2[C@H]1C(=O)O | -0.8%
O=C(O)c1cc2cc(F)ccc2[nH]1 | 4%
CN(C(=O)C(Cl)Cl)c1ccc(OC(=O)c2ccco2)cc1 | -0.8%
CC(=O)Nc1ccc(S(=O)(=O)c2ccc(N)cc2)cc1 | -3.2%
COc1ccccc1OCC(=O)O | -1.4%
Nc1ncnc2c1ncn2C1OC(CO)C(O)C1O (stereo unspecified) | 2%
COc1cccc(NC(=O)C2CC(=O)OC23CCOC(C)(C)C3)c1 (stereo unspecified) | -8.2%
CCOc1ccc(N2C(=O)CC(NCCNc3ccc([N+](=O)[O-])cn3)C2=O)cc1 (stereo unspecified) | -3.4%
C=CCc1ccc(OCC(O)COc2ccc(CC=C)cc2OC)c(OC)c1 | -6.2%
C/C(NC(=O)c1cccs1)=C1\C(=O)C[C@@H]2[C@H]1C2(C)C | 3.4%
N=c1c[n+](N2CCOCC2)[n-]o1 | 0.2%
COc1cc2c(cc1OC)-c1cc(OCc3ccccc3Cl)nc(=O)n1CC2 | 0.1%
O=C(CN1C(=O)c2ccccc2C1=O)Nc1cccc([N+](=O)[O-])c1 | -2%
CC1(C)CC(=O)c2cn3c(nc2C1)nc1ccccc13 | 0%
COc1cc2c(cc1OC)C(c1cc(OC)c(OC)c(OC)c1)NCC2 (stereo unspecified) | 6.9%
